The test deals with MDA-MB-468 breast. The test is described as follows: NCI-60 one-dose screen, 48 h (100 = growth as untreated, 0 = no growth, -100 = all killed). The settings on record: 10 µM unless noted.

Where “and” joins values, the source holds several entries; their conditions need not be identical. Identical values can stand only once. Compounds without any hit were thinned out: in the full panel of roughly 83,000, 20% have a hit.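 Testing used 96-well plates and a 48-hour single-concentration exposure. Example: -40 means 40% of the starting cells died.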 A number with no mark means an inactive call. Calls of active or inactive are those of the source. The calls were made as follows: active = growth percent below 10; inactive = the rest.

Consider `Cc1ccc(-c2csc(N)n2)cc1`, for which the growth was 104%.
The figure for `O=S(=O)(Nc1cc(Sc2cccc3cccnc23)c(O)c2ccccc12)c1ccc(F)cc1` is -46.6% (active).
In the case of `FC(F)(F)Oc1ccc2nc3nc4ccc[nH]c4cc3c2c1`, the growth is -25.5% (active).
For the molecule `CN(C)c1ccc(-c2ccc3[nH]c(=O)nc(-c4ccc(F)cc4)c3c2)cn1`, the growth was 1.22% (active).
Take `CCCCC(CC#N)(CCC)CCC`: the growth is 112%.
The figure for `N=C(N)c1ccc(-c2ccc(-c3ccc(Cl)cc3)s2)nc1` is -56.4% (active).
Regarding `N#CC(=Nc1cccc(F)c1)C1=C(O)c2ccccc2C1=O`, the growth is 75.2%.
Take `CCN(CC)CCN1C(=O)c2cccc3c(/C=C/CN4C(=O)c5cccc6cccc(c56)C4=O)ccc(c23)C1=O`: the growth is 99.2%.
`Cn1c2ccccc2c2c3c(c4c5cc(Br)ccc5n(C)c4c21)C(=O)N(O)C3=O`: the growth is -0.278% (active).
Take `Cc1ccc(-c2nc3nc(-c4ccccc4)nc(N4CCN(S(=O)(=O)c5ccccc5)CC4)c3o2)cc1`: the growth was 101%.
As for `NC(N)=Nc1ccc(Oc2cccc(NC(N)=Nc3ccc(Br)c(C(F)(F)F)c3)c2)cc1`, the growth was 4.68% (active).
Consider `COc1ccc(C2=CC(c3cc(OC)c(OC)c(OC)c3)NC(=O)N2)cc1OC` (centres undefined), for which the growth was -12.6% (active).
As for `O=C(/C=C/c1ccco1)Nc1ncc(Cc2cccc(C(F)(F)F)c2)s1`, the growth is 10.1%.
For the molecule `CNCCCNc1nc2ccccc2c2c(=O)c3cc(OC)ccc3sc12`, the growth was 24.8%.
The figure for `COc1ccc2oc(-c3ccc(Cl)cc3)c(N3CCN(C)CC3)c2c1` is -53.5% (active); for `Cc1c2cnccc2c(C)c2c1c1cc(C(=O)O)ccc1n2C` it is -7.86% (active).
For `O=C1NC(=S)NC(=O)C1=Cc1cn(Cc2cn(Cc3cccc4ccccc34)nn2)c2ccccc12`, the growth is 94.9%.
Consider `CCOc1ccc(C(=O)Cc2ccccc2)cc1`, for which the growth is 90.2% and 96%.
In the case of `CC1(C)CC[C@]2(C(=O)N3CCOCC3)CC[C@]3(C)C(=CC[C@@H]4[C@@]5(C)C/C(=C/c6ccco6)C(=O)C(C)(C)[C@@H]5CC[C@]43C)[C@@H]2C1`, the growth was 82.3%.
In the case of `Cn1c(COC(=O)NCCc2ccccn2)nc2c(N3CCOCC3)nc(Cl)nc21`, the growth was -51.1% (active).
The figure for `Cc1c(C(=O)NCCC(=O)NO)sc2ncnc(Nc3ccc(F)c(Cl)c3)c12` is 103%; for `CC/C=C\C[C@H](O)C/C=C1/C(=O)C=C[C@@H]1C/C=C\CCCC(=O)N(C)C` it is -67.8% (active).
Regarding `Cc1ccc(/C=C/C(=N/N=C(N)N)c2ccccc2)cc1`, the growth was -6.79% (active).
As for `Cc1cc(N2CCOCC2)nc(N[C@@H]2CCC[C@H](Nc3ccnc4cc(Cl)ccc34)C2)n1`, the growth was -6.14% (active).
Regarding `COc1ccc(-c2nc3sc(-c4cc(OC)c(OC)c(OC)c4)nn3c2/C=C2/C(=O)Nc3ccc(F)cc32)cc1`, the growth was -65.3% (active).
Take `NC(=Nc1ccccc1)SCCCSC(N)=Nc1ccccc1`: the growth was 85.8%.
The figure for `O=C(CC(SCc1ccccc1)c1ccccc1)c1ccccc1` (centres undefined) is 84.9%; for `COc1cc(C2c3cc(OC(C)=O)c(OC)cc3CC3C(=O)OCC32)ccc1OC(C)=O` (centres undefined) it is 96%; for `COc1cc(Cl)cc(-c2nn(C(=O)NS(=O)(=O)c3ccccc3)cc2-c2ccncc2)c1` it is 89%.
In the case of `COc1cccc(/C=C2\Oc3cc(OCCN4CCCC4)ccc3C2=O)c1`, the growth was 82.8%.
The figure for `CC(C)c1ccc(C(=O)Nc2nc3ccc(O)c(CN(C)C)c3s2)cc1` is 77.1%.
Regarding `CCCNc1ccc(C2=NCCCN2)cc1`, the growth is 87.9%.
The figure for `CCCCCCCC(=O)SCC/C=C/[C@@H]1CC(=O)NCc2cccc(n2)CN(Cc2ccc3ccccc3c2)CC(=O)N[C@@H](C(C)C)C(=O)O1` is 7.6% (active); for `COc1cccc(O)c1/C=C(/C)c1ccc2c(OC)cccc2[o+]1` it is 112%.
`Cn1cc(-c2cc3ncnc(Nc4ccc(CC(=O)Nc5cc(C(C)(C)C)nn5C)cc4)c3s2)cn1`: the growth is 33.8%.
The figure for `CC(C)(O)c1cccc(F)c1` is 93.8%.
For `COc1ccc2c(OCc3nnc4ccc(-c5ccccc5)nn34)ccnc2c1`, the growth was 97.2% [2.5 µM].
Take `CNC(=O)c1c(NC(=O)c2ccc(C(C)C)cc2)sc2c1CCC(=O)C2`: the growth is -28.4% (active).
For the molecule `COC(=O)c1c(C)nc(Nc2nc3ccccc3s2)nc1-c1ccc(Cl)cc1Cl`, the growth is 104%.
Consider `CCN(CC)CCCN1C(=O)c2c(c(C)c3c(oc4cc(O)ccc43)c2C)C1=O`, for which the growth was 102%.
Regarding `O=C1c2ccc3c4c5ccc(c24)C(=O)N1CCCOCCCCOCCCNCc1ccc(cc1)CNCCCOCCCCOCCCN(C3=O)C5=O`, the growth is -81.4% (active).
With `COc1ccc(/C(=C(\c2ccccc2)[N+](=O)[O-])c2ccc(OCCN3CCCC3)cc2)cc1`, the growth is 68.1%.
Take `O=C1/C(=C/c2cn(-c3ccccc3)nc2-c2ccccc2)SC(=S)N1CCc1ccccc1`: the growth is 103%.
`OCCOCCN(Cc1ccccn1)Cc1cc(I)cc(I)c1O`: the growth is 88%.
The figure for `CN1CCN(c2ccc3nc(-c4c(N)c5c(F)cccc5[nH]c4=O)[nH]c3c2)CC1` is 108% and 102%; for `CC(=O)/C=C/c1cc2cc(Cl)ccc2[nH]c1=O` it is 82.9%; for `COC(=O)c1c2c(c(C)[n+]([O-])c1C)C(=O)C=C(NCc1cccc(OC)c1)C2=O` it is -67.8% (active).
For `C#CCOc1ccc(/C=N/Nc2nc(-c3ccc(OC)cc3)cs2)cc1`, the growth is 45.3%.
In the case of `COc1cc(OC)c(NC(=O)n2ncc3cc(Nc4ncnc5ccccc45)ccc32)cc1Cl`, the growth was -5.26% (active).
As for `CCN1c2ccccc2C(Cl)(c2ccc(N(C)C)cc2)c2ccccc21`, the growth is 86.6%.
As for `Nc1c(C(=O)Nc2ccccc2)sc2nc3c(cc12)C(O)CCC3` (centres undefined), the growth is 51.6%.
The figure for `CC(C)CCSc1nc(N)nc2nc[nH]c12` is 103%; for `Nc1ncc(-c2ccc3ncnc(Nc4ccc(F)c(Cl)c4)c3c2)cn1` it is -22.3% (active).
As to `CO[C@H]1C[C@@H]2CC[C@@H](C)[C@@](O)(O2)C(=O)C(=O)N2CCCC[C@H]2C(=O)O[C@H]([C@H](C)C[C@@H]2CC[C@@H](O)[C@H](OC)C2)CC(=O)[C@H](C)/C=C(\C)[C@@H](O)[C@@H](OC)C(=O)[C@H](C)C[C@H](C)\C=C/C=C/C=C/1C`, the growth is 1.57% (active).
For `Cc1nc2cc(-n3c(-c4ccc(F)cc4)nc4ccccc4c3=O)ccc2n1Cc1ccccc1`, the growth is 15.2%.
The figure for `O=C(Nc1ccc(Cl)c(Cl)c1)OCn1ncc2ccc([N+](=O)[O-])cc21` is 87%; for `Cn1c(=O)[nH]c(=O)c2nc3c(nc21)-c1ccccc1C3=O` it is 82.8%.
The figure for `O=C1Nc2ccc(Cl)cc2/C1=C/c1ccc[nH]1` is -19.6% (active).
Consider `O=C(NNc1nc2cc(F)c(F)cc2n2cccc12)c1ccncn1`, for which the growth is -25.6% (active).
For the molecule `COC(=O)CCC(=O)C(=O)OC`, the growth was 52.9% [10 mM].
Regarding `CCOC(Cc1c(N)[nH]c(=S)[nH]c1=O)OCC`, the growth was 101%.
As for `O=C(Nc1ccc(F)cc1)Nc1ccc(Cl)c([N+](=O)[O-])c1`, the growth was -3.78% (active).
With `COc1cnc2c(c1)C(=O)c1c-2n(CCCN2CCC(N)CC2)c(=O)c2cc([N+](=O)[O-])ccc12`, the growth is 74%.
The figure for `COc1ccc(-c2cn(-c3ccc(Cl)cc3)c(SCC(=O)c3ccc([N+](=O)[O-])cc3)n2)cc1` is 71.2%.
For `COc1cc(Cl)cc(-c2nn(-c3cccc(NC(=O)Nc4ccc(Cl)c(C(F)(F)F)c4)c3)cc2-c2ccncc2)c1`, the growth was -14.4% (active).
Take `S=c1[nH]nc(Cc2ccccc2)c(=S)[nH]1`: the growth is 94.7%.
For the molecule `CC1=CC[C@@H]2C(C)(C)[C@@H](O)CC[C@@]2(C)[C@@H]1COc1ccc2ccc(=O)oc2c1`, the growth is 42.8%.
Turning to `N#C/C(=C\c1ccc(-c2ccc(Cl)cc2)o1)c1ccc(Cl)cc1`, the growth is 82.2%.
The figure for `Cc1ccc(-n2cc(/C=C/C(=O)c3ccc(S(C)(=O)=O)cc3)c(-c3ccc(S(C)(=O)=O)cc3)n2)cc1` is 106%; for `Cc1nn(-c2cc(=O)[nH]c3ccccc23)c(N)c1C#N` it is 110%.
Turning to `CCc1ccc(/C=C/c2ccc(O)c3ncccc23)[n+](C)c1`, the growth was 19.6%.
As for `CCN1CCN(c2ccc(Nc3cc(-c4cccnc4Nc4c(Cl)c(OC)cc(OC)c4Cl)ncn3)cc2)CC1`, the growth was 89.6%.
Turning to `Cc1ccc2[nH]c3nc4cccnc4c(C)c3c2c1`, the growth is -35% (active).
Take `O=C(CCCCCCNC(=O)C(O)(O)C(F)(F)F)Nc1ccc(-c2ccccc2)cc1`: the growth is -10.5% (active).
As to `COc1cc2nc(-c3ccc(Cl)cc3)cc(OCCCN3CCOCC3)c2cc1OC`, the growth is 59.9%.
As for `C=C(C)[C@@H]1CC[C@]2(C(=O)NCCCO)CC[C@]3(C)[C@H](CC[C@@H]4[C@@]5(C)CCCNC(C)(C)[C@@H]5CC[C@]43C)[C@@H]12`, the growth was 72.3%.
Consider `C=CCCCCCCCCC(=O)OC(C)C`, for which the growth is 97.5%.
The figure for `Cc1nc2ccccc2n1CC1NC(=O)NC1=O` (centres undefined) is 97.6%; for `COc1cccc(Nc2ccnc3[nH]c4ccc([N+](=O)[O-])cc4c23)c1` it is 23.1%; for `O=C(Cc1ccc(/C=C/C(=O)c2ncc[nH]2)cc1)Nc1ccc(C(F)(F)F)cc1` it is 15.1%.
Consider `N#Cc1c(-c2ccc(Cl)cc2)nc(SCc2ccccc2)nc1N1CCNCC1`, for which the growth is 10.3%.
Regarding `CCCCOc1c(N)cccc1C(=O)OCCN(CC)CC`, the growth was 112%.
As for `O=c1oc2cc(OS(=O)(=O)c3ccc(F)cc3)ccc2c2c1CCCCC2`, the growth was 31.3%.
Regarding `Cn1cc(-c2ccc3c(Nc4cccc(NC(=O)Nc5cccc(F)c5)c4)ncnc3c2)cn1`, the growth was 3.69% (active).

The record behind these values is PubChem BioAssay (NCI).
